Source: PubChem (The Scripps Research Institute Molecular Screening Center)
ssDAF-12 act = S. stercoralis DAF-12 activation, primary screen; HEK293 ssDAF-12/GRIP1 lit1-tk-luc reporter, luminescence; % of 3 µM dafachronic acid response; activation, % at 6.8 µM; hit rate 1% among 370,000;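 active = activation above the mean over all tested compounds plus 3 SD, cut at about 0.9% in these data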
AHR act = activators of human aryl hydrocarbon receptor; AHR-responsive luciferase reporter cells, luminescence; activation, % at 5 µM; AID 2796; hit rate 2.5% among 320,000; in the data active = activation above about 47%
DAX1 inh-1 = inhibits human nuclear receptor DAX1 | P51843 | HEK293 Gal4-DAX1 luciferase reporter, luminescence | inhibition, % at 6.75 µM | hit rate 0.99% among 340,000;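 active = inhibition above the mean over all tested compounds plus 3 SD, cut at about 4.2% in these data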;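 note: inhibition shows as a rise in luminescence from relieved DAX1 repression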
DAX1 inh-2 = blocks DAX1 repression of SF-1 activated StAR promoter. HEK293T StAR-luciferase reporter, SF-1/DAX-1 repression relief. inhibition, % at 6.8 µM. hit rate 1.1% among 370,000;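 active = inhibition above the mean over all tested compounds plus 3 SD, cut at about 3.6% in these data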;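 note: higher inhibition means more luminescence from relief of DAX-1 repression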
hgDAF12 agonist = agonists of H. glycines DAF-12 nuclear receptor; activation, % at 6.8 µM; AID 687014; HEK293 GAL4-hgDAF12 UAS-luciferase reporter, agonist luminescence; normalized to butyrate control; hit rate 1.8% among 370,000;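 active = activation above a cutoff set at the mean of all screened compounds plus 3 SD, cut at about 10% in these data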
hcDAF-12 act = activators of H. contortus DAF-12 nuclear receptor; HEK293 hcDAF-12 lit1-tk-luc reporter, luminescence; 0% DMSO, 100% Δ7-dafachronic acid; activation, % at 6.8 µM; hit rate 1.4% among 370,000; AID 652067;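 active = activation above the mean of all tested compounds plus 3 SD, cut at about 5.5% in these data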
DAX1 inh confirm = confirmation of human DAX1 (NR0B1) inhibitors; shares compounds with DAX1 inh-2; HEK293T StAR-promoter luciferase reporter, SF-1/DAX-1 repression; inhibition, % at 6.8 µM; hit rate 87% among 2,400; AID 652134;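 active = inhibition above the average of every tested compound plus 3 SD, cut at about 3.8% in these data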;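 note: active compounds raise luminescence by relieving repression of the StAR reporter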
Target sequence (P51843 whole entry, looked up): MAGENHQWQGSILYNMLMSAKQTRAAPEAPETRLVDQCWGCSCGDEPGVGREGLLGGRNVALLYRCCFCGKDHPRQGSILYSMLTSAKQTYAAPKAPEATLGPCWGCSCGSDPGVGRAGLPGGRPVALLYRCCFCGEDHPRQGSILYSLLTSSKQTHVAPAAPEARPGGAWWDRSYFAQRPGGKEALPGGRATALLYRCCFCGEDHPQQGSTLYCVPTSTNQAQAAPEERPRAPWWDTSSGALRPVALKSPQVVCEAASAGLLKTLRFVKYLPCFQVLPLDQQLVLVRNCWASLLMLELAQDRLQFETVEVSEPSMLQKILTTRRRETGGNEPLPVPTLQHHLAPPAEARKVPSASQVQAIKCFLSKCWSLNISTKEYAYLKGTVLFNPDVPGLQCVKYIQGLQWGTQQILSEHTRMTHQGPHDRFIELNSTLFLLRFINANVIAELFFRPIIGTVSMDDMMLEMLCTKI
SF1 AF2mut Luc = nonselective inhibitor or artifact in SF-1 mutant DAX1 counter-screen. hit rate 78% among 2,400. shares compounds with DAX1 inh-2. inhibition, % at 6.8 µM. HEK293 StAR-luciferase, SF-1 AF2 mutant, luminescence;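 active = inhibition above the mean of all tested compounds plus 3 SD, cut at about 3% in these data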
LXRb hcDAF ctr = counter-screen for hcDAF-12 agonists: agonists of human LXR-beta. HEK293 Gal4-LXR tk-luc reporter, luminescence, 24 h; normalized: DMSO 0%, positive control 100%. shares compounds with hcDAF-12 act. 3,400 tested, under 10 active. activation, % at 6.8 µM;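 active = mean percent activation of the reporter above a cutoff set as the average over tested compounds plus their standard deviation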
hcDAF12 conf = hcDAF-12 agonism, confirmation assay. HEK293 hcDAF-12 lit1-tk-luc reporter, luminescence; % of Δ7-dafachronic acid response. hit rate 61% among 3,400. activation, % at 6.8 µM. shares compounds with hcDAF-12 act;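 active = mean activation across triplicate tests above the threshold derived from the earlier primary screen, cut at about 5.5% in these data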
hgDAF12 conf = hgDAF-12 agonism, confirmation assay | shares compounds with hgDAF12 agonist | HEK293 GAL4-hgDAF12 luciferase reporter, agonist mode; percent of butyrate response | activation, % at 6.8 µM | hit rate 80% among 3,300 | AID 743050;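 active = mean activation over triplicate wells above the hit cutoff derived from the earlier primary screen, cut at about 11% in these data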
LXRb DAF12 ctr = activates human LXR-beta, counter-screen for DAF-12 agonists; HEK293 Gal4-LXR luciferase reporter, 24 h; 3,300 tested, under 10 active; shares compounds with hgDAF12 agonist; activation, % at 6.8 µM;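 active = mean activation of the triplicate above a set limit carried over from the primary screen, none filed active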
Hits are given with their value; – = inactive; · = not tested or not shown. A selection: hits, their analogues and other compounds. The true share with any hit is near 5.7%.

SMILES	ssDAF-12 act	AHR act	DAX1 inh-1	DAX1 inh-2	hgDAF12 agonist	hcDAF-12 act	DAX1 inh confirm	SF1 AF2mut Luc	LXRb hcDAF ctr	hcDAF12 conf	hgDAF12 conf	LXRb DAF12 ctr
O=C(CN(C(=O)Cn1nnc(-c2ccc(F)cc2)n1)c1cnc2ccccc2c1)NCC1CCCO1 (configuration not stated)	–	–	–	–	–	–	·	·	·	·	·	·
CCC(C(=O)OCC(=O)Nc1cc(OC)ccc1OC)c1ccccc1 (configuration not stated)	–	–	–	–	–	–	·	·	·	·	·	·
CCC1Oc2ccccc2N(CC(=O)NCCC2=CCCCC2)C1=O (configuration not stated)	–	–	–	–	–	–	·	·	·	·	·	·
COC(=O)Nc1cc(C(F)(F)F)ccc1N1CCN(c2ccccc2)CC1	–	–	–	–	–	–	·	·	·	·	·	·
COc1ccc(-c2nnc(SCC(=O)/C(C#N)=C(\C)N)o2)cc1	–	–	–	4.7	16	6.7	13	4.5	–	6.9	18	–
Cc1ccc(/C=N/N=C/c2ccc(C)s2)s1	–	–	–	5.1	18	9.1	19	7.7	–	8.2	21	–
Nc1nnc(CC(=O)N/N=C\c2ccc(-c3cccc(Cl)c3)o2)s1	–	–	–	–	–	–	·	·	·	·	·	·
C1=C(c2cn(-c3nc4ccccc4s3)nn2)CCCC1	–	·	·	11	20	12	12	5.8	–	8.5	20	–
O=C(Nc1cnn(C23CC4CC(CC(C4)C2)C3)c1)c1cnn2cccnc12	1.2	–	–	5.8	14	–	10	5.9	·	·	15	–
C=CCn1c(N)cc(=O)nc1SCC(=O)Nc1ccc(C(=O)OC)cc1	–	–	–	–	–	–	·	·	·	·	·	·
CC(C)c1cc(C(=O)N/N=C/C=C/c2ccccc2)n[nH]1	–	–	–	–	–	–	·	·	·	·	·	·
CCCCn1c(N)c(N(CCOC)C(=O)c2ccc(N3C(=O)c4ccccc4C3=O)cc2)c(=O)[nH]c1=O	–	·	–	–	–	–	·	·	·	·	·	·
COc1ccccc1Cc1c(-c2ccccc2)nc2ccc(C)cn12	–	·	·	5.2	17	–	–	4.3	·	·	–	–
O/C(=C\c1ccc2ccccc2n1)c1ccc(O)cc1O	1.4	–	–	5.3	24	8.9	16	7.1	–	10	22	–
CSc1nc(N)nc2c1ncn2CC(=O)NCc1ccc2c(c1)OCO2	–	–	–	–	–	–	·	·	·	·	·	·
Cc1noc(C)c1-c1ccc(C(=O)Nc2ccccc2)c2occc12	1.0	·	·	9.7	18	–	12	–	·	·	13	–
CC(=O)Nc1ccc2oc(-c3ccccc3)nc2c1	–	–	–	5.6	15	–	12	8.8	·	·	15	–
Cc1ccc(C(=O)Nc2ccc3nccnc3c2)cc1	–	–	–	5.3	13	9.0	17	8.3	–	7.7	16	–
COc1ccc(C(=O)N/N=C/c2ccccn2)cc1	–	·	–	4.5	13	–	6.6	4.1	·	·	13	–
Cc1[nH]c(C(=O)N/N=C/c2ccc(C(=O)O)cc2)c(C)c1C(=O)N/N=C/c1ccc(C(=O)O)cc1	–	–	–	–	–	–	·	·	·	·	·	·
COc1ccc(-c2cc3ncc(-c4ccccc4)c(N)n3n2)cc1	–	·	–	6.5	25	–	15	7.0	·	·	16	–
Cc1cc(Oc2ccccc2)nc(N)n1	–	–	–	–	–	–	·	·	·	·	·	·
